# Source: PubChem BioAssay (The Scripps Research Institute Molecular Screening Center)
# Compounds with a hit are over-represented: about 3.5% of the library has one in this group of screens.
# MITF inh = inhibitors of human MITF | AlphaScreen MITF homodimerization, bead proximity signal | inhibition, % at 2.6 µM | actives 0.91% (n = 650,000) | AID 1259374; in the data active = inhibition above about 50%;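 also: 0% = vehicle wells with protein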
# GPR151 activ = human GPR151 activation; Q8TDV0; PathHunter beta-arrestin GPR151 cells, luminescence; activation, % at 11.2 µM; actives 1% (n = 650,000); in the data active = activation above about 4.9%;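 also: 0% = median of compound wells and 100% = cells with positive control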
# TEAD-YAP block = TEAD-YAP interaction inhibition. inhibition, % at 9.12 µM. actives 1.4% (n = 640,000). HEK-TIYL cells, TEAD-Gal4/YAP UAS-luciferase luminescence; in the data active = inhibition above about 32%;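 also: 0% = median of test compound wells and 100% = reference inhibitor wells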
# FBW7 act = human FBW7 E3 ligase activation, primary screen; AlphaScreen FBW7–phospho-cyclin E peptide binding, activator screen; normalized activity (activation), % at 26.1 µM; Q969H0; actives 0.13% (n = 650,000); in the data active = normalized activity above about 1.9%;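 also: purified mutant Fbw7 with reduced substrate affinity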
# MITF confirm = confirmation of human MITF inhibitors | shares compounds with MITF inh | AlphaScreen MITF homodimerization, biotin/His-MITF beads | inhibition, % at 2.6 µM | actives 16% (n = 4,700) | AID 1259372;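 active = inhibition above a cutoff derived from the DMSO control wells, cut at about 28% in these data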;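 also: 0% = MITF dimer wells with DMSO only; inhibitors lower the bead chemiluminescence by keeping MITF from dimerizing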
# AlphaScreen DR = AlphaScreen optical interference, dose response counter-screen; actives 6% (n = 480); IC50, µM; AlphaScreen optical interference counterscreen, cell-free; shares compounds with MITF inh; call rule not given here
# AlphaScreen intf2 = counter-screen: compounds optically interfering with AlphaScreen; shares compounds with MITF inh; LysRS AlphaScreen counterscreen, signal interference, triplicate; inhibition, % at 2.6 µM; actives 7.6% (n = 4,700);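 active = inhibition above a cutoff derived from the DMSO control wells, cut at about 30% in these data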
# The depositor's hits bear a star; nt = no result shown.
SMILES,MITF inh,GPR151 activ,TEAD-YAP block,FBW7 act,MITF confirm,AlphaScreen intf2,others
CC(C)c1ccc(/C=C/c2cc(=O)n3ccsc3n2)cc1,-6,-1,5,0,nt,nt,
CCCCC/C=C/C=C1/C(=O)C=C[C@@H]1C/C=C\CCCC(=O)NCCCCCNC(=O)CCCCC1SC[C@@H]2NC(=O)N[C@H]12 (stereo not given in full),124*,-1,nt,nt,124*,101*,
COc1ccc(C(=O)N2CCN(Cc3ccc4ccccc4c3)CC2)cc1OC,70*,0,38*,0,12,22,
c1cncc(CN2CCN(Cc3ccncc3)CC2)c1,77*,1,5,0,7,0,
CCCCNC(=O)/C(=C\c1cccc([N+](=O)[O-])c1)NC(=O)c1ccc(C)cc1,-2,0,-12,0,nt,nt,
CCOC(=O)CNC(=O)C(Cc1ccccc1)NC(=O)OCc1ccccc1 (stereo not given),-5,0,4,0,nt,nt,
Cc1ncc(CO)c(/C=N/NC(=S)Nc2ccc(F)cc2)c1O,85*,-2,-2,-1,15,23,
CC1CCN(C(=O)c2ccc(Sc3ccc(F)cc3)c([N+](=O)[O-])c2)CC1,3,-1,-5,0,nt,nt,
Cn1c(CN2CCN(C(=O)CN3C(=O)CCC3=O)CC2)nc2ccccc21,54*,3,0,0,2,12,
Clc1cccc(OCCN2CCNCC2)c1,49,-2,3,1,nt,nt,
CCCCCC1CCC(c2ccc(-c3noc(-c4ccc(F)cc4)n3)cc2)CC1 (stereo not given),-2,0,4,0,nt,nt,
CCOC(=O)c1sc2ncnc(Nc3ccc(Oc4ccc(Cl)cc4)cc3)c2c1C,15,-2,10,0,nt,nt,
COc1cccc(-c2cc(CNC(=O)c3ccc4c(c3)OCO4)no2)c1,51*,1,3,0,9,-11,
CCCCc1cc(=O)oc2cc(OCC(=O)OCC)c(Cl)cc12,10,0,0,0,nt,nt,
COc1nc(Nc2ccc(N3CCOCC3)cc2)nc(-c2csc3ccccc23)n1,14,-2,7,0,nt,nt,
O=C(Cn1ncc2cccn2c1=O)NCc1cccs1,1,-2,-35,0,nt,nt,
COc1cccc(CN2CCN(Cc3cccc4ccccc34)CC2)c1,77*,2,2,0,-15,0,
O=C(CNC1CCCCC1)NC(c1ccccc1)c1ccccc1,52*,1,-1,0,12,9,
Clc1cc(Br)ccc1OCCN1CCNCC1,57*,0,-9,0,-158,-3,
CCCCn1c(=O)[nH]c(=O)c2c1nc(-c1ccc([N+](=O)[O-])o1)n2C,79*,0,15,0,66*,5,AlphaScreen DR=>7
CCS(=O)(=O)N1CCN(Cc2nc3ccc(OC)cc3[nH]2)CC1,62*,-2,-7,-1,14,22,
COc1ccc(CN2CCN(C(=O)c3cccnc3)CC2)cc1,52*,0,-3,0,-3,-9,
O=C(NCc1ccc(Cl)cc1)C1CSC2(c3cccs3)CCC(=O)N12 (stereo not given),-7,0,12,0,nt,nt,
CCOC(=O)COc1ccc(/C=C2\NC(=S)N(C3CCCCC3)C2=O)cc1,-10,0,2,0,nt,nt,
CCCc1nc2ccccc2c(NC(=O)CN(C)CCc2ccc(OC)c(OC)c2)c1CC,70*,3,7,0,7,-1,
SMILES,MITF inh,GPR151 activ,TEAD-YAP block,FBW7 act,MITF confirm,AlphaScreen intf2,others
COc1cc(OC)c(OC)cc1CN1CCC(O)CC1,22,1,16,0,nt,nt,
O=C(O)c1cc(-c2cccnc2)nc2ccc(Br)cc12,7,-1,2,1,nt,nt,
O=C(N/N=C\c1c[nH]c2ccccc12)c1ccc(O)cc1,1,0,-3,0,nt,nt,
Cc1c(C(=O)NC(=S)Nc2ccc3oc(-c4cccnc4)nc3c2)oc2ccccc12,3,2,-3,0,nt,nt,
O=C1OC(c2ccc(Cl)cc2Cl)=N/C1=C\c1ccc([N+](=O)[O-])o1,56*,0,-1,0,51*,2,AlphaScreen DR=>6.1
c1ccc(CN2CCC(NCc3cccnc3)CC2)cc1,70*,-1,-11,0,6,11,
COc1cc2nc(CSc3nnc4ccccn34)[nH]c(=O)c2cc1OC,8,4,2,0,nt,nt,
CCN1CCCC1CNCC(=O)Nc1ccc(C(C)=O)cc1 (stereo not given),-5,1,-11,0,nt,nt,
O=C(O)CC(NC(=O)C12CC3CC(CC(C3)C1)C2)c1ccc(Cl)cc1 (stereo not given),1,2,12,0,nt,nt,
CCS(=O)(=O)N1CCN(Cc2ccccc2OC)CC1,58*,-1,3,0,7,11,
Cc1ccc(S(=O)(=O)Nc2ccc(Br)cc2)cc1S(=O)(=O)Nc1ccc(Br)cc1,53*,0,5,0,16,11,
COc1ccc(OC)c(CN2CCN(C3CCCC3)CC2)c1,70*,-1,5,0,4,7,
CCC(Sc1nc(C)c(C)c(=O)[nH]1)C(=O)O (stereo not given),10,0,4,0,nt,nt,
COc1ccc(C(c2nnnn2C(C)C)N2CCN(c3ccccc3OC)CC2)cc1 (stereo not given),3,-1,-5,0,nt,nt,
O=C(Cc1cccs1)N/N=C\c1ccc(Cl)cc1Cl,18,-2,1,0,nt,nt,
COc1ccc(-c2cc(CC(=O)NC3CCCC3)no2)cc1OC,-13,1,5,0,nt,nt,
NC(=O)CSc1nnc(-c2cccnc2)n1-c1cccc(C(F)(F)F)c1,5,-1,10,0,nt,nt,
Cc1sc(NC(=O)c2ccc(S(=O)(=O)N(C)c3ccccc3)cc2)nc1-c1ccccc1,0,3,2,0,nt,nt,
O=C(O)c1ccc(O)c(C=Nc2ccc(N=Cc3cc(C(=O)O)ccc3O)cc2)c1,70*,-1,-11,0,73*,-9,AlphaScreen DR=>6.5
CCOc1cccc(OCCN2CC(C)OC(C)C2)c1 (stereo not given),53*,0,-6,0,12,12,
CCCN1CCN(C(=O)C2CC(=O)c3sc(NC(=O)c4cccnc4)nc3C2)CC1 (stereo not given),3,-1,6,0,nt,nt,
COc1cccc(CN2CCN(C(=O)C3CC3)[C@@H](C)C2)c1,62*,-1,-8,0,18,21,
CC(=O)c1cccc(-c2cnn3c(NCc4ccc5c(c4)OCO5)ccnc23)c1,-4,-1,-3,0,nt,nt,
CCOC(=O)c1c(NC(=O)CCSc2nnc3ccccn23)sc2c1CCCC2,10,1,0,0,nt,nt,
CCS(=O)(=O)N1CCN(Cc2ccccc2[N+](=O)[O-])CC1,-1,0,2,0,nt,nt,
